From PubChem BioAssay AID602376 (Johns Hopkins Ion Channel Center, 2012)
Entries with a potency or affinity are not part of this list. Results filed as inconclusive are left out. Active and inactive are the calls of the source.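 Rule for the calls: active = raises choline transporter activity at one or more tested doses and gives a fitted dose-response curve; inconclusive = no clear call, values can overlap the other calls; inactive = no choline transporter activation at any dose, or no curve.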

The compounds below were run against High affinity choline transporter 1 (Homo sapiens) (UniProt Q9GZV3) (assay: CHT activators, dose response, cell-based, 10-point CRC, membrane potential dye (AID 602376)). Details: HEK293-CHT, choline-induced membrane potential dye, cells express CHT LV-AA mutant; series mostly up to 67 µM.
Chain of High affinity choline transporter 1 (Homo sapiens) (Q9GZV3 whole entry, looked up): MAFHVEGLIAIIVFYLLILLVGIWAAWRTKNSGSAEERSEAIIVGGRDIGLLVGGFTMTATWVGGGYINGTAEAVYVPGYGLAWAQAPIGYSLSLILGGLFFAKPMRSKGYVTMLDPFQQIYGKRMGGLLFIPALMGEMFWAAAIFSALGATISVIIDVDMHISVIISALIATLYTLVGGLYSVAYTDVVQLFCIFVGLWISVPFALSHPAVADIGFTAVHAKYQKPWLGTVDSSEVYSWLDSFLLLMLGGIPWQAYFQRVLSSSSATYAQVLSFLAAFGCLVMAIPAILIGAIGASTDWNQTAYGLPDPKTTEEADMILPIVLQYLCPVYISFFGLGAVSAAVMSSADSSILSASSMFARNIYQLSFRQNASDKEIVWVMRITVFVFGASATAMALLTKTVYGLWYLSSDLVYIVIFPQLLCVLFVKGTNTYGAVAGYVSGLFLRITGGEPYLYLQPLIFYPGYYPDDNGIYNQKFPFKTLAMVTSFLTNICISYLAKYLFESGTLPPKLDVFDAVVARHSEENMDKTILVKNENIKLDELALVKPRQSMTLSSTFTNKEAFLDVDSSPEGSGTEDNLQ

outcome, inactive:
O=C(NCC(c1ccco1)N1CCc2ccccc2C1)c1cccc(F)c1 (stereo not drawn)
CC(C)CCOC(=O)/C(=C/c1ccco1)NC(=O)/C=C/c1ccccc1
O=c1c2ccccc2n(CC(O)CN2CCOCC2)c2ccccc12 (stereo not drawn)
CCc1cc2c(N3CCN(c4ccccc4)CC3)ncnc2s1
CCOC(=O)c1cc2c(=O)n3ccccc3nc2n(CC2CCCO2)c1=NC(=O)/C=C/c1ccccc1 (stereo not drawn)
C=CCN1C(c2ccc(OCC)cc2)=CS/C1=C(\C#N)c1nnc2n1CCCCC2
CCCC12CN(C(=O)c3ccc([N+](=O)[O-])cc3)CC(C)(CN(C(=O)c3ccc([N+](=O)[O-])cc3)C1)C2=O
CC(=O)N1CCN(c2ccccc2NC(=O)COc2cc(C)ccc2C(C)C)CC1
Cc1cccc2nc(-c3cccnc3)c(NCCC(C)C)n12
COc1ccc(-c2c(-c3cc(OC)c(OC)c(OC)c3)noc2C)cn1
CC(C)(C)N(NC(=O)c1ccccc1)C(=O)c1cccc(C(=O)N(NC(=O)c2ccccc2)C(C)(C)C)c1
CCOC(=O)c1sc2nc(SCC#N)n(CCCN3CCCC3=O)c(=O)c2c1C
O=C(COC(=O)c1c2c(nc3ccccc13)CCCCC2)NCc1ccc2c(c1)OCO2
CCC(C)(C)C1CCc2nc3ccccc3c(C(=O)OC(C)C(=O)Nc3c(C)n(C)n(-c4ccccc4)c3=O)c2C1 (stereo not drawn)
CC(C)(C)n1nnnc1C(c1cccnc1)N1CCN(c2cccc(C(F)(F)F)c2)CC1 (stereo not drawn)
CC1(C)Cc2c(sc3nc4n(c(=N)c23)CCC4)CO1
CCn1cc(C(=O)OCC(=O)OC2CC(C)CCC2C(C)C)c(=O)c2ccc(C)nc21 (stereo not drawn)
CN(Cc1ccc(F)cc1)C(=O)C(c1ccccc1)c1ccccc1
CC(C)CCC(CCNCc1ccccn1)c1ccc(Cl)cc1 (stereo not drawn)
CCCCn1c(N)c(N(CCOC)C(=O)c2ccc(COc3ccccc3)o2)c(=O)[nH]c1=O
COC(=O)C1=C(C)N(Cc2ccccc2)C(=NCc2ccc(OC)cc2)N[C@H]1c1cccc(F)c1
Cc1ccc(Cl)cc1N1CCN(C(=O)C2CCC(=O)N(C3CCCCCC3)C2)CC1 (stereo not drawn)
COc1ccc(C(=O)CSc2nnc(CNC(=O)c3ccco3)n2C)cc1
